proKLK7 act: proKLK7 zymogen activators, primary screen, biochemical, fluorescence intensity | Kallikrein-7 (Homo sapiens), P49862 | purified proKLK7, EDANS-DABCYL substrate fluorescence; 100% is mature enzyme control, 0% vehicle | activation, % at 7 µM | hit rate 0.9% among 370,000;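 active = activation above the mean of all tested compounds plus 3 SD, computed per campaign excluding outliers beyond control limits, cut at about 13% in these data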
Target sequence (P49862 whole entry, looked up): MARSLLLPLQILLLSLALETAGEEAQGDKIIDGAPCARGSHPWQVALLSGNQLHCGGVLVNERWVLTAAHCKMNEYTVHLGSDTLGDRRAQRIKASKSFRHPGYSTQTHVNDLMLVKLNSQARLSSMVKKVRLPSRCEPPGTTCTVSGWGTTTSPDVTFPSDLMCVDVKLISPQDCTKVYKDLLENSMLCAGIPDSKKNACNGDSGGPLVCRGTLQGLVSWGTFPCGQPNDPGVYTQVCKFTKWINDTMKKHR
ADAM10 inh: human ADAM10 inhibitors, primary screen, biochemical, QFRET, HTS; Disintegrin and metalloproteinase domain-containing protein 10 (Homo sapiens), O14672; recombinant ADAM10, EDANS/DABCYL FRET peptide cleavage, 3 h; inhibition, % at 7 µM; hit rate 0.62% among 370,000; AID 720582, 2013;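 active = inhibition above a per-campaign cutoff equal to the mean of compounds falling between control-based bounds plus 3 SD, cut at about 20% in these data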;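 also: 0% = DMSO wells while the 100% control is not disclosed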
rCAG binder: binders of r(CAG) RNA repeats, primary screen, biochemical, fluorescence | hit rate 1.3% among 370,000 | AID 651821, 2012 | r(CAG) RNA repeat, TO-PRO-1 dye displacement fluorescence | inhibition, % at 3 µM;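 active = inhibition above the plate cutoff, the mean of all test compounds on that plate plus 3 SD, cut at about 35% in these data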;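 also: 0% = DMSO alone and 100% = 100 µM mitoxantrone as full dye displacement; higher means more dye released from RNA so lower well fluorescence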
MPTP inh: mitochondrial permeability transition pore inhibitors, primary screen, biochemical, isolated mouse mitochondria, absorbance | Ca2+ swelling absorbance, 30 min | hit rate 1.4% among 360,000 | inhibition, % at 10 µM;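 active = inhibition of 50% or more, scaled per plate between neutral and stimulator controls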;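 also: 0% = DMSO wells given calcium and 100% = 1 mM EGTA wells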
ADAM17 inh: ADAM17 inhibitors, primary screen, biochemical, QFRET; AID 720648, 2013; Disintegrin and metalloproteinase domain-containing protein 17 (Homo sapiens), P78536; hit rate 0.83% among 370,000; recombinant ADAM17, EDANS/DABCYL FRET peptide cleavage; inhibition, % at 6.95 µM;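 active = inhibition above the mean of compounds lying between control limits plus 3 SD, set per campaign, cut at about 8.5% in these data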;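 also: 0% = DMSO-only wells as the low control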
Pemphigus Ab inh: inhibitors of pemphigus antibody binding to DSG3, primary screen, biochemical, bead-based, flow cytometry, scFv-GFP. Desmoglein-3 (Homo sapiens), P32926. DSG3-coupled beads, scFv-anti-DSG3-GFP binding; active compounds read low. binding (percent of control), % at 10 µM. hit rate 0.48% among 310,000. AID 588358, 2011;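 active = binding more than 3 SD below its plate's average and above zero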;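 also: hits lower antibody fragment binding to DSG3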
ADAM10 counter: ADAM10 inhibitors, counter-screen for ADAM17 exosite inhibitor project, biochemical, FRET, human ADAM10 | shares compounds with ADAM17 inh | recombinant ADAM10, EDANS/DABCYL FRET peptide cleavage, 3 h | inhibition, % at 6.95 µM | hit rate 47% among 2,900 | AID 743256, 2014;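 active = mean inhibition over the triplicate runs exceeds the activity threshold set in the earlier primary screen, cut at about 20% in these data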;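 also: 0% = DMSO wells and 100% = marimastat wells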
ADAM17 confirm: ADAM17 inhibitors, hit retest, confirmation, biochemical, QFRET peptide cleavage; recombinant ADAM17, EDANS/DABCYL QFRET peptide cleavage; AID 743257, 2014; shares compounds with ADAM17 inh; hit rate 65% among 2,900; inhibition, % at 6.95 µM;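 active = mean inhibition across replicates above the hit cutoff set in the primary screen, cut at about 8.5% in these data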;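 also: 0% = DMSO wells and 100% = marimastat wells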
* = called active by the depositor. Shown are actives, neighbours in structure and some others; about 4.7% of the full set was active somewhere.

What do the screens show for `Cc1ccc(C2=NNC(=O)C(P(=O)(c3ccccc3)c3ccccc3)C2)cc1` (stereo not given)?
proKLK7 act: 1; ADAM10 inh: 2; rCAG binder: -1; MPTP inh: 0; ADAM17 inh: 9.4*; Pemphigus Ab inh: 104; ADAM10 counter: 7; ADAM17 confirm: 4

How did Nc1[nH]c(C(=O)c2ccc(Br)cc2)c(-c2ccccn2)c1C(=O)NCCc1c[nH]c2ccccc12 do in these assays?
proKLK7 act: 0; ADAM10 inh: 17; rCAG binder: 10; ADAM17 inh: 8.8*; ADAM10 counter: 15; ADAM17 confirm: 12*

What do the screens show for `COC(=O)C1=C(C)N(Cc2cccc(C(F)(F)F)c2)C(=NCc2ccc(C(F)(F)F)cc2)NC1c1ccc(F)cc1` (stereo not given)?
proKLK7 act: 1; ADAM10 inh: 4; rCAG binder: 7; ADAM17 inh: 9.5*; ADAM10 counter: 22*; ADAM17 confirm: 12*

How did Cc1cc(N2CCCC2=O)cc(C)c1S(=O)(=O)NCCOc1ccccc1 do in these assays?
proKLK7 act: 0; ADAM10 inh: -1; rCAG binder: -3; MPTP inh: 1; ADAM17 inh: -3; Pemphigus Ab inh: 99

Results for Cc1ccc(OCCC(=O)OCC(=O)NC(=O)NC2CCCCC2)cc1 ?
proKLK7 act: 0; ADAM10 inh: -11; rCAG binder: -10; MPTP inh: -1; ADAM17 inh: 9.0*; Pemphigus Ab inh: 103; ADAM10 counter: 30*; ADAM17 confirm: 14*

How did CCc1ccc(N2CC(C(=O)Nc3ccc(OC)c(S(=O)(=O)N4CCOCC4)c3)CC2=O)cc1 (stereo not given) do in these assays?
proKLK7 act: 1; ADAM10 inh: 0; rCAG binder: 3; MPTP inh: 0; ADAM17 inh: 1; Pemphigus Ab inh: 101

How did CCOCCCn1c(=N)c(C(=O)NCc2ccc3c(c2)OCO3)cc2c(=O)n3ccccc3nc21 do in these assays?
proKLK7 act: 0; ADAM10 inh: -77; rCAG binder: 4; ADAM17 inh: -26

What do the screens show for `O=C(CCNS(=O)(=O)c1ccccc1C(F)(F)F)N1CCN(C(c2ccccc2)c2ccccc2)CC1`?
proKLK7 act: 0; ADAM10 inh: 9; rCAG binder: 2; MPTP inh: 0; ADAM17 inh: 8.9*; Pemphigus Ab inh: 93; ADAM10 counter: 30*; ADAM17 confirm: 18*

How did N#CC1(Cc2ccccc2Cl)c2ccccc2C=CN1C(=O)c1ccccc1 (stereo not given) do in these assays?
proKLK7 act: -5; ADAM10 inh: 15; rCAG binder: 5; MPTP inh: 0; ADAM17 inh: 11*; Pemphigus Ab inh: 105; ADAM10 counter: 14; ADAM17 confirm: 9.3*

How did Cc1cccc2cc(C3CC(c4ccco4)=NN3S(=O)(=O)c3ccccc3)c(Cl)nc12 (stereo not given) do in these assays?
proKLK7 act: -1; ADAM10 inh: 10; rCAG binder: 15; MPTP inh: 1; ADAM17 inh: 9.4*; Pemphigus Ab inh: 79; ADAM10 counter: 20*; ADAM17 confirm: 12*

How did Clc1nnc2c3ccccc3ccn12 do in these assays?
proKLK7 act: 0; ADAM10 inh: -8; rCAG binder: 1; MPTP inh: -1; ADAM17 inh: -2; Pemphigus Ab inh: 99

How did CCC(CC)C(=O)Nc1c(C(=O)N2CCN(c3ccccc3)CC2)oc2ccccc12 do in these assays?
proKLK7 act: 0; ADAM10 inh: -6; rCAG binder: -3; MPTP inh: 0; ADAM17 inh: 9.3*; Pemphigus Ab inh: 111; ADAM10 counter: 3; ADAM17 confirm: 4

Results for O=S1(=O)CCC(N(N=Cc2ccco2)c2ccccc2)C1 (stereo not given) ?
proKLK7 act: 1; ADAM10 inh: 6; rCAG binder: 4; ADAM17 inh: 3

How did COc1ccc([N+](=O)[O-])cc1N(CC(=O)NCCSc1ccc(C)cc1)S(C)(=O)=O do in these assays?
proKLK7 act: -1; ADAM10 inh: 3; rCAG binder: 0; MPTP inh: -2; ADAM17 inh: 0; Pemphigus Ab inh: 107

Results for CCOC(=O)C1=C(O)/C(=C\c2ccc(O)c(OCC)c2)N=C1C ?
proKLK7 act: 0; ADAM10 inh: 4; rCAG binder: -5; MPTP inh: 1; ADAM17 inh: -3; Pemphigus Ab inh: 102

How did Cc1cc(N/C(=C\C(=O)c2ccccc2)c2ccccc2)ccc1Br do in these assays?
proKLK7 act: 1; ADAM10 inh: -1; rCAG binder: 3; ADAM17 inh: -2

Results for CC(NC1CCCC1)c1ccccc1 (stereo not given) ?
proKLK7 act: 0; ADAM10 inh: -1; rCAG binder: 1; MPTP inh: 0; ADAM17 inh: 1; Pemphigus Ab inh: 104

How did COc1ccc(S(=O)(=O)N[C@H]2CC[C@H](CCNC(=O)c3ccccc3F)O[C@@H]2CO)cc1 do in these assays?
proKLK7 act: 0; ADAM10 inh: -11; rCAG binder: 2; MPTP inh: 1; ADAM17 inh: -6

What do the screens show for `COc1cc(NC(=O)c2cc(Cl)ccc2Cl)ccc1-c1cc2ccccc2oc1=O`?
proKLK7 act: -1; ADAM10 inh: -28; rCAG binder: 6; MPTP inh: 1; ADAM17 inh: -6; Pemphigus Ab inh: 90

How did O=C(C[n+]1ccccc1)Nc1nc2ccccc2s1 do in these assays?
proKLK7 act: 0; ADAM10 inh: 15; rCAG binder: 4; MPTP inh: 1; ADAM17 inh: 9.4*; Pemphigus Ab inh: 100; ADAM10 counter: 9; ADAM17 confirm: 15*

How did COc1ccc(C)cc1NC(=O)CSc1nnc(COc2ccc(C)cc2)n1Cc1ccco1 do in these assays?
proKLK7 act: 1; ADAM10 inh: 19; rCAG binder: 1; MPTP inh: -6; ADAM17 inh: 11*; Pemphigus Ab inh: 101; ADAM10 counter: 26*; ADAM17 confirm: 15*

Source: PubChem BioAssay
